About 7,900 targets were measured; listed, in parts, are those with a hit and a random draw of the rest. About 0.6% of all pairs of compound and target were hits.
Key:
Assay in all cases: log2 fold change, soluble protein after heating vs DMSO (PISA); higher = thermal stabilisation; K562 cells, 10 uM, 30 min; active = over 0.2 and 3.5 SD of the protein, either way, in both replicates (recomputed)
[1] = compound: C#Cc1cccc(Nc2ncnc3cc(OCCOC)c(OCCOC)cc23)c1 [erlotinib]
How it was run: (§1)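 Thermal stability values are relative to control samples and come from duplicates. They are expressed as log2 fold changes. For measurement, K562 cells (2×10^6 cells/mL) received 10 μM compound for 30 min, and aliquots were heated for 3 min over 48°C-58°C, pooled, and extracted at 4°C in PBS with 0.5% NP-40. Soluble protein, the supernatant after 21,000xg for 90 min, was quantified by TMTpro 16plex LC-MS/MS with equalised channel sums.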

[2] = compound: C/C(=N\NC(=O)C1=CC(=CC=C1)S(=O)(=O)N2CCOCC2)/C3=C(C=CC(=C3)Cl)O
How it was run: as §1

[3] = compound: C1=CC(=C(C=C1Cl)C2=NC3=NC=CN=C3C(=N2)NC4=CC=NC=C4)F
How it was run: as §1

[4] = compound: C1=CC(=CC=C1C2=NC3=C(N2)C=C(C=C3)C(=O)N)OC4=CC=C(C=C4)Cl
How it was run: as §1

[5] = compound: C1=CC2=C(C=CC(=C2)/C=C\3/C(=O)NC(=NCC4=CC=CS4)S3)N=C1
How it was run: as §1

[6] = compound: C1=CC2=NC=CN=C2C=C1/C=C/3\C(=O)NC(=O)S3
How it was run: as §1

[7] = compound: C1=CC=C(C=C1)C2=NC(=C(N2)C3=CC=NC=C3)C4=CC(=C(C=C4)Cl)O
How it was run: as §1

[8] = compound: C1=CC=C2C(=C1)C3=NNC4=CC=CC(=C43)C2=O
How it was run: as §1

[9] = compound: C1CCN(C1)C(=O)NC2=CC=CC(=C2)NC3=NC=C(C(=N3)NCCC4=CN=CN4)Br
How it was run: as §1

[10] = compound: C1CN(CCC1(CC2=CC=C(C=C2)Cl)N)C3=NC=NC4=C3C=CN4
How it was run: as §1

[11] = compound: C1COCCN1CCN2C3=CC=CC=C3N=C2NC(=O)C4=CC(=CC=C4)[N+](=O)[O-] [IRAK-1-4 Inhibitor I]
How it was run: as §1

[12] = compound: C=CC(=O)N1CCC[C@@H](n2nc(-c3ccc(Oc4ccccc4)cc3)c3c(N)ncnc32)C1 [ibrutinib]
How it was run: as §1

[13] = compound: CC(=O)c1cnc2ccc(-c3cc(Cl)c(O)c(Cl)c3)nc2c1N[C@H]1CC[C@H](CN(C)C)CC1
How it was run: as §1

[14] = compound: CC(C)(C)Cn1c(N)nc2ccc(-c3[nH]c(C(C)(C)C)nc3-c3ccc(F)cc3)nc21 [ralimetinib]
How it was run: as §1

[15] = compound: CC(C)(O)CC(=O)NCCn1ccc2ncnc(Nc3ccc(Oc4cccc(C(F)(F)F)c4)c(Cl)c3)c21
How it was run: as §1

[16] = compound: CC(C)C1=C2N=C(C=C(N2N=C1)NCC3=CC=CC=C3)NCCCCCCN
How it was run: as §1

[17] = compound: CC(C)C[C@@H](C=O)NC(=O)[C@H](CC(C)C)NC(=O)[C@H](CC(C)C)NC(=O)OCc1ccccc1
How it was run: as §1

[18] = compound: CC(C)N(C[C@H]1O[C@@H](n2cnc3c(N)ncnc32)[C@H](O)[C@@H]1O)[C@H]1C[C@@H](CCc2nc3cc(C(C)(C)C)ccc3[nH]2)C1 [pinometostat]
How it was run: as §1

[19] = compound: CC1=C(C(CC(=O)N1)C2=CC=C(C=C2)C(F)(F)F)C(=O)NC3=C(C=C4C(=C3)C=NN4)F
How it was run: as §1

[20] = compound: CC1=C(C2=C(C=C1)C(=O)C3=CC=CC=C3N2CCCN)C
How it was run: as §1

Measured: log2 fold change

BCCIP (UniProt Q9P287)
UniProt Q9P287, sequence (Q9P287 whole entry, looked up): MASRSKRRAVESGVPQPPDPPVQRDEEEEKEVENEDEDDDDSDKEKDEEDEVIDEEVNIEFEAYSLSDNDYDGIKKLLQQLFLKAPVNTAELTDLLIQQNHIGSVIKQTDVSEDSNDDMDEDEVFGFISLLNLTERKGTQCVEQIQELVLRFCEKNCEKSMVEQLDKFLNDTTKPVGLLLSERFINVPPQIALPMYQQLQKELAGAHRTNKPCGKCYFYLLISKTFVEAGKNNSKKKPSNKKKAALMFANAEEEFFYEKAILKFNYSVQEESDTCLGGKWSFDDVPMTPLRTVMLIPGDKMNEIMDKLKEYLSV
inactive: [1] -0.024 | [2] 0.045 | [3] 0.019 | [4] -0.027 | [5] -0.029 | [6] 0.015 | [7] 0.013 | [8] 0.035 | [9] -0.036 | [10] 0.114 | [11] -0.025 | [12] -0.063 | [13] -0.06 | [14] -0.005 | [15] 0.002 | [16] 0.035 | [17] 0.015 | [18] 0.073 | [19] -0.041
active: [20] 0.255

AAMP (UniProt Q13685)
active: [20] 0.225
inactive: [1] 0.025 | [2] -0.032 | [3] 0.006 | [4] -0.003 | [5] 0.042 | [6] 0.074 | [7] -0.007 | [8] 0.003 | [9] -0.006 | [10] 0.085 | [11] 0.007 | [12] 0.023 | [13] 0.064 | [14] 0.031 | [15] 0.04 | [16] -0.051 | [17] -0.02 | [18] 0.007 | [19] 0

ATP6V0A1 isoform 3 (UniProt Q93050)
UniProt Q93050, sequence (Q93050 whole entry, looked up): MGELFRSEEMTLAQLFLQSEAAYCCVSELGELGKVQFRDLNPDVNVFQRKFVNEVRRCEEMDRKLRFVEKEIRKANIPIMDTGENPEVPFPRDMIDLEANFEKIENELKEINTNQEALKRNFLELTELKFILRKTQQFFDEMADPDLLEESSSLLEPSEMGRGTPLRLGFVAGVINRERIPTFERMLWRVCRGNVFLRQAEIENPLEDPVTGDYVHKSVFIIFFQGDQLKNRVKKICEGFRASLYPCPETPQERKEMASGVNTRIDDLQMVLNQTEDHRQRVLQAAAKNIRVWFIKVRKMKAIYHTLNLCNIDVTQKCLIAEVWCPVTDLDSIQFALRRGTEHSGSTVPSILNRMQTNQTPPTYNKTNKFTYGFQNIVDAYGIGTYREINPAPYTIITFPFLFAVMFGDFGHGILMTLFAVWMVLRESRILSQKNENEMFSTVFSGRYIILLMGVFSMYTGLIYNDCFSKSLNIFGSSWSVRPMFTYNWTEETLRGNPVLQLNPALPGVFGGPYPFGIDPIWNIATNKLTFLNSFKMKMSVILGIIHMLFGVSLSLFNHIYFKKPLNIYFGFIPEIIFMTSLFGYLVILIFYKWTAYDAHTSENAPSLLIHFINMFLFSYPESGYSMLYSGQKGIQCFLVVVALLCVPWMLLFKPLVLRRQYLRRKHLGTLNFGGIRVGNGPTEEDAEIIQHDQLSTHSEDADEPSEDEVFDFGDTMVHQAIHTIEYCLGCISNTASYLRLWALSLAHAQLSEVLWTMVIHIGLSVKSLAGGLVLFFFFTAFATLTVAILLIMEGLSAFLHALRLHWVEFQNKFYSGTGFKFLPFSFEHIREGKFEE
inactive: [1] -0.086 | [2] -0.041 | [3] -0.176 | [4] 0.061 | [5] 0 | [6] -0.008 | [7] -0.232 | [8] 0.052 | [9] -0.066 | [10] -0.195 | [11] -0.068 | [12] 0 | [13] -0.033 | [14] 0.087 | [15] 0.019 | [17] 0.125 | [18] 0.198 | [19] 0.067 | [20] 0.011
active: [16] -0.463

BRAP (UniProt Q7Z569)
UniProt Q7Z569, sequence (Q7Z569 whole entry, looked up): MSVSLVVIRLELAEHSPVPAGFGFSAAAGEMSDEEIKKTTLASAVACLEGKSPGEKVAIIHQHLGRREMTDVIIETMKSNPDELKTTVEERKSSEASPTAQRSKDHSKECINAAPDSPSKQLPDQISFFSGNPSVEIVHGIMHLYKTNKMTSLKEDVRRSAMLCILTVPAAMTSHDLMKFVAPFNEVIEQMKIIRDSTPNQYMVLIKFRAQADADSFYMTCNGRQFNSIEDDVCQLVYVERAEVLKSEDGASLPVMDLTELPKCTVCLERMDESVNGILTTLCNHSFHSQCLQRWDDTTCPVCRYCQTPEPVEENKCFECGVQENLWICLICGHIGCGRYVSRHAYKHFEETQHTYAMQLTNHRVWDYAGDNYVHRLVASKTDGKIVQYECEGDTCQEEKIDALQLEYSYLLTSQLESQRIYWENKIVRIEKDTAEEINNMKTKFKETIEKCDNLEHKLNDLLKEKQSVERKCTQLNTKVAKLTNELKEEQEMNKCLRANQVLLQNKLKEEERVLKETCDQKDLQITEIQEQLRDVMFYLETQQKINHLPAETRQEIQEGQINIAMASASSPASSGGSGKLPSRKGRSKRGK
inactive: [1] 0.114 | [2] 0.09 | [3] 0.022 | [4] 0.012 | [5] 0.001 | [6] 0.032 | [7] 0.172 | [8] -0.023 | [9] -0.07 | [10] -0.059 | [11] -0.032 | [12] -0.066 | [13] -0.018 | [14] 0.16 | [15] -0.016 | [16] -0.11 | [17] -0.093 | [18] 0.033 | [19] 0.026
active: [20] 0.263

BTAF1 (UniProt O14981)
inactive: [1] 0.04 | [2] 0.078 | [3] 0.072 | [4] 0.005 | [5] 0.048 | [6] -0.006 | [7] -0.038 | [8] -0.032 | [9] 0.011 | [10] 0.05 | [11] 0.021 | [12] 0.029 | [13] 0.022 | [14] -0.043 | [15] -0.168 | [16] -0.131 | [17] 0.01 | [18] -0.011 | [19] 0.003 | [20] -0.087

ARL1 (UniProt P40616)
inactive: [1] 0.049 | [2] 0.063 | [3] 0.072 | [4] -0.091 | [5] 0.027 | [6] -0.028 | [7] 0.13 | [8] 0.084 | [9] -0.076 | [10] 0.055 | [11] 0.007 | [12] -0.031 | [13] -0.06 | [14] 0.029 | [15] -0.09 | [16] 0.044 | [17] -0.049 | [18] -0.039 | [19] -0.065 | [20] 0.066

ARGLU1 (UniProt Q9NWB6)
UniProt Q9NWB6, sequence (Q9NWB6 whole entry, looked up): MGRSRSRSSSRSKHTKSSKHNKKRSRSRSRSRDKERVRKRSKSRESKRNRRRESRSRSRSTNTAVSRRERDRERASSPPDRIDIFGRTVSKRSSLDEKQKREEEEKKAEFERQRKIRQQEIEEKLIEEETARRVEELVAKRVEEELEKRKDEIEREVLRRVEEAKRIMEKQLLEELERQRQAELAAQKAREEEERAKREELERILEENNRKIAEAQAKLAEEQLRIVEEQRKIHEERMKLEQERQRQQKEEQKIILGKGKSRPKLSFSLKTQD
active: [5] -0.38 | [13] -0.633
inactive: [1] 0.016 | [2] 0.052 | [3] -0.183 | [4] 0.115 | [6] 0.014 | [7] -0.125 | [8] -0.235 | [9] -0.02 | [10] -0.232 | [11] -0.289 | [12] -0.019 | [14] -0.029 | [15] 0.15 | [16] 0.023 | [17] -0.001 | [18] 0.127 | [19] -0.019 | [20] 0.134

ARL2BP (UniProt Q9Y2Y0)
UniProt Q9Y2Y0, sequence (Q9Y2Y0 whole entry, looked up): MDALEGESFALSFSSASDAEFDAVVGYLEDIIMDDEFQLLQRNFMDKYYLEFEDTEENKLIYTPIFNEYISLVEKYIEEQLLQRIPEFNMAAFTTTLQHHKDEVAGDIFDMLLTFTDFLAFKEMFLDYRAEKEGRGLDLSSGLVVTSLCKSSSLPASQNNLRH
inactive: [1] -0.048 | [2] 0.014 | [3] 0.041 | [4] -0.02 | [5] 0.093 | [6] 0.104 | [7] 0.037 | [8] -0.047 | [9] -0.008 | [10] -0.072 | [11] -0.053 | [12] -0.009 | [13] 0.03 | [14] 0.01 | [15] -0.127 | [16] -0.269 | [17] -0.011 | [18] -0.037 | [19] -0.002 | [20] -0.028

ATP1B3 (UniProt P54709)
inactive: [1] -0.016 | [2] -0.004 | [3] -0.002 | [4] -0.019 | [5] -0.021 | [6] 0.023 | [7] 0.057 | [8] -0.052 | [9] -0.024 | [10] 0.048 | [11] 0.025 | [12] 0.043 | [13] -0.03 | [14] -0.036 | [15] 0.01 | [16] 0.154 | [17] -0.008 | [18] -0.056 | [19] -0.012 | [20] -0.032

AP2A1 (UniProt O95782)
inactive: [1] -0.019 | [2] 0.012 | [3] -0.035 | [4] 0.003 | [5] -0.041 | [6] 0.003 | [7] 0.057 | [10] -0.038 | [11] -0.054 | [12] 0.01 | [13] -0.14 | [14] 0.052 | [15] 0.027 | [16] 0.023 | [17] -0.06 | [18] 0 | [19] 0.01 | [20] 0.081
active: [8] -0.381 | [9] -0.527

AP2S1 (UniProt P53680)
UniProt P53680, sequence (P53680 whole entry, looked up): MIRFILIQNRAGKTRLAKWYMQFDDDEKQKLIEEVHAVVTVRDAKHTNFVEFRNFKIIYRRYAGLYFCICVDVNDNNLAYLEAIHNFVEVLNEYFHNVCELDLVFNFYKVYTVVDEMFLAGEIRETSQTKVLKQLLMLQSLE
inactive: [1] -0.1 | [2] 0.148 | [3] -0.056 | [4] -0.018 | [5] 0.052 | [6] 0.013 | [7] -0.011 | [10] -0.003 | [11] -0.054 | [12] -0.01 | [13] -0.117 | [14] -0.017 | [15] -0.003 | [16] 0.028 | [17] -0.07 | [18] 0.038 | [19] -0.009 | [20] 0.091
active: [8] -0.27 | [9] -0.354

APOBEC3G (UniProt Q9HC16)
UniProt Q9HC16, sequence (Q9HC16 whole entry, looked up): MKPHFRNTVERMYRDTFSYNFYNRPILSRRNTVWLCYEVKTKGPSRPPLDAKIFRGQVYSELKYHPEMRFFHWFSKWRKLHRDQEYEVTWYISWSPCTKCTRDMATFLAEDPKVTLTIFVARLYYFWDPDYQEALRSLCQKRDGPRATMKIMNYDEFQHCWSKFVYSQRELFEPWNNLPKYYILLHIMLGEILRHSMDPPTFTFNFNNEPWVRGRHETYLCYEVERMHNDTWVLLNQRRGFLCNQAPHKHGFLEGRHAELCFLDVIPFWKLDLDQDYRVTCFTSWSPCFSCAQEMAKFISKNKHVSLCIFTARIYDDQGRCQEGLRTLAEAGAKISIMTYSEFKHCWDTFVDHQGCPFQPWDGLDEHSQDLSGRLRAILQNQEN
inactive: [1] -0.087 | [2] 0.027 | [3] -0.124 | [4] 0.047 | [5] -0.005 | [6] 0.056 | [7] -0.056 | [8] 0.109 | [9] 0.181 | [10] -0.362 | [11] -0.064 | [12] 0.103 | [13] -0.111 | [14] 0.128 | [15] 0.075 | [16] 0.046 | [17] 0.077 | [18] 0.11 | [19] -0.09
active: [20] -0.492

AFDN isoform 5 (UniProt P55196)
UniProt P55196, sequence (P55196 whole entry, looked up): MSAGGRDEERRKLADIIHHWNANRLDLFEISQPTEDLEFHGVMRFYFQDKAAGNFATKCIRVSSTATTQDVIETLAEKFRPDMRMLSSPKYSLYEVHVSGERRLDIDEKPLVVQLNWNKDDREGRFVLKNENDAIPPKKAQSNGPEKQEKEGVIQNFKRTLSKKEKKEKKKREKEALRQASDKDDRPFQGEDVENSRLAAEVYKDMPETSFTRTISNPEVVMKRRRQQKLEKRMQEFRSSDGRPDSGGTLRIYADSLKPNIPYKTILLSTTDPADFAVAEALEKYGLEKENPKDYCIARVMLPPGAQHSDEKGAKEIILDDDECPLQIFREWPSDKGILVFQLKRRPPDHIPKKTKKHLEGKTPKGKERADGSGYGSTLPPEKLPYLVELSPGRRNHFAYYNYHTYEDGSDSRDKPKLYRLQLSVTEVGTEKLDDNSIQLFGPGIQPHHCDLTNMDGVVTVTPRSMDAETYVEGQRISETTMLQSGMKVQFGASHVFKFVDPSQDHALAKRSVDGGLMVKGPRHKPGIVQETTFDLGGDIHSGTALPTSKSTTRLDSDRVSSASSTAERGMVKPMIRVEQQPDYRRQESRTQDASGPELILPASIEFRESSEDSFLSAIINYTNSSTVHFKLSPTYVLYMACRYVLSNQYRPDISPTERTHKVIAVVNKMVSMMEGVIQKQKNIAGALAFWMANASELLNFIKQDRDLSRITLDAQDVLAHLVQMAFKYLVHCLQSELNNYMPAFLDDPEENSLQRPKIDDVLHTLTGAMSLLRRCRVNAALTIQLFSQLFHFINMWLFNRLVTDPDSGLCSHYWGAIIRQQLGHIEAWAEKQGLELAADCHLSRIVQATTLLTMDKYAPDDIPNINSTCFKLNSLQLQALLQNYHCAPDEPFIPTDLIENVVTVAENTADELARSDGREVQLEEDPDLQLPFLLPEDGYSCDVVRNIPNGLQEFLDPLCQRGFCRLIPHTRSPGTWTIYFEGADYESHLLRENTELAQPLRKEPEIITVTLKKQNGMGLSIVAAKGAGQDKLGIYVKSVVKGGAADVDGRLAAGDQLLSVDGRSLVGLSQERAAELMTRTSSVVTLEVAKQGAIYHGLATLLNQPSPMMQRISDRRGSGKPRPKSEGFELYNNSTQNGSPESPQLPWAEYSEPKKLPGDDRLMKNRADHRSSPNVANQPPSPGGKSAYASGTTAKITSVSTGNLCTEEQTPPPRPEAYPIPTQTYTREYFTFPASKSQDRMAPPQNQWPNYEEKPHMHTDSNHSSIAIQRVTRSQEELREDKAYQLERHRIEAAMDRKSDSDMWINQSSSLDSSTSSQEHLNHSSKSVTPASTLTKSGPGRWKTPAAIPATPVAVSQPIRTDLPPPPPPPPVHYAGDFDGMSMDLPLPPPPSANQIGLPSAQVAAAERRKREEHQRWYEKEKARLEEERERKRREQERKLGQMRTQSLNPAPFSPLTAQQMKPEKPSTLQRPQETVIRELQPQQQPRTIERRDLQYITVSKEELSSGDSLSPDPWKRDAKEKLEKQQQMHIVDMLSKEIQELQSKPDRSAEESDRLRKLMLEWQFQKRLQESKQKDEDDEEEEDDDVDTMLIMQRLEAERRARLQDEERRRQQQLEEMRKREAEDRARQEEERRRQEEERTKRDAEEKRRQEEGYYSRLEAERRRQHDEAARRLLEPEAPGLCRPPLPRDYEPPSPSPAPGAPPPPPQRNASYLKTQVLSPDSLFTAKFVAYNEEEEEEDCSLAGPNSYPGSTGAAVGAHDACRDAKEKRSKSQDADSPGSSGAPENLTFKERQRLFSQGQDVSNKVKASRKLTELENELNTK
inactive: [1] -0.005 | [2] 0.101 | [3] 0.021 | [4] 0.01 | [5] -0.02 | [6] 0 | [7] 0.012 | [8] -0.005 | [9] -0.049 | [10] 0.038 | [11] -0.018 | [12] -0.012 | [13] -0.19 | [14] -0.002 | [15] -0.125 | [16] -0.082 | [17] 0.01 | [18] 0.004 | [19] 0.007 | [20] 0.049

ALDH1B1 (UniProt P30837)
inactive: [1] 0 | [2] 0.073 | [3] 0.066 | [4] 0.081 | [5] 0.062 | [6] -0.009 | [7] 0.044 | [8] 0.065 | [9] -0.028 | [10] 0.043 | [11] 0.051 | [12] 0.031 | [13] -0.009 | [14] -0.004 | [15] -0.072 | [16] 0.132 | [17] -0.01 | [18] -0.022 | [19] -0.054 | [20] 0.221

AKT1 (UniProt P31749)
UniProt P31749, sequence (P31749 whole entry, looked up): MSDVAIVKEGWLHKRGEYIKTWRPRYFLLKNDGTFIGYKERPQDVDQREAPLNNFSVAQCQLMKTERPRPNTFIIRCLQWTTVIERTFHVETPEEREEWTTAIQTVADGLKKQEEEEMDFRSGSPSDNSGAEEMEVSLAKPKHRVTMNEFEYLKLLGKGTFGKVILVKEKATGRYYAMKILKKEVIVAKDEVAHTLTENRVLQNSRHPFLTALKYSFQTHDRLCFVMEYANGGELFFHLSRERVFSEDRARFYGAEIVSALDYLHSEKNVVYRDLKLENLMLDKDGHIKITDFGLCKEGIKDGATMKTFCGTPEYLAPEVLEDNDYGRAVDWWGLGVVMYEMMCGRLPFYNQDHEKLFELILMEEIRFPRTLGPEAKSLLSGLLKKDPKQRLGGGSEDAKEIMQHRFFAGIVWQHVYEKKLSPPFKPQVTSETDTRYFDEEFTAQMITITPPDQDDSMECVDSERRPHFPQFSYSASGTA
inactive: [1] 0.095 | [2] 0.034 | [3] 0.101 | [4] -0.067 | [5] 0 | [6] 0.184 | [7] 0.117 | [8] 0.059 | [9] -0.026 | [10] 0.164 | [11] -0.014 | [12] -0.244 | [13] 0.03 | [14] -0.023 | [15] 0.01 | [16] -0.141 | [17] 0.07 | [18] -0.051 | [19] -0.161 | [20] -0.038

ADAM15 (UniProt Q13444)
inactive: [1] 0.314 | [2] 0.154 | [3] 0.03 | [4] -0.223 | [5] 0.035 | [6] 0.068 | [7] 0.043 | [8] 0.08 | [9] -0.042 | [10] 0.013 | [11] -0.026 | [12] 0.045 | [13] -0.199 | [14] 0.024 | [15] 0.008 | [16] 0.14 | [17] 0.053 | [18] 0.046 | [19] 0.027 | [20] 0.033
